The results in this text go back to PubChem BioAssay (Tox21).

Results filed as inconclusive are left out. Unmarked numbers belong to inactive results. Activity calls are given as the source filed them. How the calls were made is not given here.
On the % scale 0 is the no-effect control and ±100 the full control effect; potency means the concentration at half of the fitted maximal effect.

This experiment can be described thus: qHTS assay to identify small molecule antagonists of the estrogen related receptor signaling pathway with the pleiotropic PPARgamma coactivator (PGC) from Tox21 10K library (AID 1224841). Further: actives are mostly falling curves and most rising ones were filed inactive; nearly all actives have a fitted effect of over 50% in size. Particulars: PGC/ERR reporter cell line, ONE-Glo luciferase, 18 h; series mostly up to 92.4 µM; activity, negative = inhibition: at the top concentration. From the text:
U.S. Tox21 Program National Center for Advancing Translational Sciences [NCATS] NIH Chemical Genomics Center [NCGC] U.S. Environmental Protection Agency [EPA] National Institutes of Environmental Health Sciences [NIEHS] National Toxicology Program [NTP] U.S. Food and Drug Administration [FDA] Tox21 Assay Overview: Estrogen related receptors (ERRs), the first orphan nuclear receptors discovered, play an important role in the control of cellular energy metabolism. ERRs are required for high-energy production in response to the environmental challenges. The pleiotropic PPARgamma coactivator (PGC) is a major partner of ERR and a key regulator in energy homeostasis. Together they have been implicated in the etiology of metabolic disorders such as Type 2 diabetes and metabolic syndrome. ERR-alpha was also identified as an adverse marker for breast cancer progression; ERR-alpha-positive tumors have a poor prognosis. To screen and to identify environmental compounds that perturb the ERR and PGC/ERR signaling pathways could provide valuable information for potential therapeutic or preventive measures in the treatment of metabolic disease. For identifying PGC/ERR antagonists, PGC/ERR cell line (provided by NTP) has been used to screen Tox21 10K library.
Tox21 Assay Protocol Summary: The PGC/ERR cells were dispensed at 2,000 cells/5 ul/well in 1536-well white plates using a Multidrop dispenser. After the assay plates were incubated at a 37 C/5% CO2 incubator for 6 hours, 23 nL of compounds dissolved in DMSO, positive and negative controls or DMSO only was transferred to the assay plate by a pin tool. The plates were incubated at 37 C for 18 hours. 4 ul/well of One-Glo reagent was added into the assay plates using a Flying Reagent Dispenser. After 30-minute incubation at room temperature, the luminescence intensity in the plates was measured using a ViewLux plate reader.
For the molecule `NS(=O)(=O)C(F)(F)C(F)(F)C(F)(F)C(F)(F)C(F)(F)C(F)(F)C(F)(F)C(F)(F)F`, the “activity, negative = inhibition” value was -27.3%.

With `CC(Cl)Cl`, the “activity, negative = inhibition” value is -2.75%.

On to `O=C(O)C(F)(F)C(F)(F)C(F)(F)C(F)(F)C(F)(F)C(F)(F)C(F)(F)C(F)(F)C(F)(F)C(F)(F)F`, for which the “activity, negative = inhibition” value was 85.1%.

On to `CC(=O)NC1CCSC1=O` (stereo not given), for which the “activity, negative = inhibition” value was -1.12% [at 42.5 µM].

On to `O=[N+]([O-])c1cc(C(F)(F)F)cc([N+](=O)[O-])c1Cl`, for which the “activity, negative = inhibition” value is -14.7%.

Regarding `CNP(=O)(OC)Oc1ccc(C(C)(C)C)cc1Cl` (stereo not given), the “activity, negative = inhibition” value is -20.2%.

Regarding `Clc1ccc(C(OCCN2CCCCC2)c2ccccc2)cc1` (stereo not given), the “activity, negative = inhibition” value is -10.1% [at 42.5 µM].

On to `CC(=O)C(C)(C)C`, for which the “activity, negative = inhibition” value is -1.34%.

`Brc1ccc(Oc2ccccc2)cc1`: the Potency entry is “inactive”.

Turning to `CCCCC(O)(Cn1cncn1)c1ccc(Cl)cc1Cl` (stereo not given), the Potency is 48.5 µM (active).

In the case of `CCCC(Cn1cncn1)c1ccc(Cl)cc1Cl` (stereo not given), the Potency is 30.6 µM (active).

With `C(=NC1CCCCC1)=NC1CCCCC1`, the Potency is 13.7 µM (active).

Regarding `O=C(CBr)Nc1ccc(Cl)cc1C(=O)c1ccccc1F`, the “activity, negative = inhibition” value is 6.7% [at 42.5 µM].

With `CCOP(=S)(Oc1ccc([N+](=O)[O-])cc1)c1ccccc1` (stereo not given), the “activity, negative = inhibition” value was -1.7%.

Take `ClCc1cccc(Cl)c1`: the “activity, negative = inhibition” value is -1.76% [at 42.5 µM].

For `O=C(NC(=O)c1c(F)cccc1F)Nc1ccc(OC(F)(F)C(F)OC(F)(F)F)c(Cl)c1` (stereo not given), the “activity, negative = inhibition” value is -14.5% [at 42.5 µM].

For `CC(C)N(C(=O)COc1nnc(C(F)(F)F)s1)c1ccc(F)cc1`, the Potency was 38.6 µM (active).

As to `OC(c1ccc(Cl)cc1)(c1ccc(Cl)cc1)c1cccnc1`, the Potency was 61.1 µM (active).

Consider `COC1=CC(=O)O[C@@H](CCc2ccccc2)C1`, for which the “activity, negative = inhibition” value was -15.6%.

As for `NCC(CC(=O)O)c1ccc(Cl)cc1` (stereo not given), the activity, negative = inhibition is -1% [at 0.349 µM].

`C[C@H]1CNCCc2ccc(Cl)cc21`: the “activity, negative = inhibition” value was -8.49% [at 42.5 µM].

Take `CC(C)(OO)c1ccccc1`: the “activity, negative = inhibition” value is 12.5%.

For `O=C(O)COc1ccc(Cl)cc1`, the “activity, negative = inhibition” value was -3.15%.

Turning to `COc1ccc(-c2ccccc2)cc1NNC(=O)OC(C)C`, the Potency was 35.8 µM (active).

In the case of `N#C/C(N)=C(/N)C#N`, the “activity, negative = inhibition” value is 1.26%.

Take `COc1nn(C(=O)NS(=O)(=O)c2ccccc2OC(F)(F)F)c(=O)n1C`: the “activity, negative = inhibition” value is 11.2%.

Turning to `Cc1ccccc1CCl`, the “activity, negative = inhibition” value was 2.1%.

Regarding `Cc1ccc(N)cc1C`, the “activity, negative = inhibition” value was 37.9%.

On to `CCOP(=O)(OCC)O/C(=C/Cl)c1ccc(Cl)cc1Cl`, for which the Potency was 2.73 µM (active).

In the case of `CC(Cl)C(C)Cl` (stereo not given), the “activity, negative = inhibition” value was 3.39%.

Take `O=Cc1ccc(Cl)cc1Cl`: the “activity, negative = inhibition” value was 5.97%.

In the case of `CCc1ccc(C(=O)NN(C(=O)c2cc(C)cc(C)c2)C(C)(C)C)cc1`, the Potency is 30.6 µM (active).

As for `CCBr`, the “activity, negative = inhibition” value was 7.99%.

Consider `C=C(C#N)CCC#N`, for which the “activity, negative = inhibition” value is -0.95%.

For `NC(=O)CI`, the “activity, negative = inhibition” value is -24.4%.

Take `COC(C)(C)CCC[C@H](C)C/C=C/C(C)=C/C(=O)OC(C)C`: the “activity, negative = inhibition” value was -19.3%.

On to `COc1cc(CC(C)N)cc2c1OCO2` (stereo not given), for which the “activity, negative = inhibition” value was -6.04%.

Consider `C=CC(=O)OCC(C)O` (stereo not given), for which the “activity, negative = inhibition” value was 32.4%.

For `COP(=S)(Oc1cc(Cl)c(Br)cc1Cl)c1ccccc1` (stereo not given), the Potency is 54.5 µM (active).

For the molecule `CN1C(=O)C(O)N=C(c2ccccc2)c2cc(Cl)ccc21` (stereo not given), the “activity, negative = inhibition” value is 0.481%.
